For some of these results: Entries with a potency or affinity are not part of this list.

What all share (parameters): scale not given: direction of the effect not stated beside the values
In assay [1] the target is Protein translocase subunit SecA (Escherichia coli (strain K12)) (UniProt P10408). In words: Assay to Identify E. coli SecA ATPase Inhibitors. Format: functional. The note with it: 30 µM.
Assay [2] deals with T1, Ubiquitin-activating enzyme e1, putative (Leishmania donovani (strain BPK282A1)) (UniProt E9BSI1).
T1 sequence (whole entry): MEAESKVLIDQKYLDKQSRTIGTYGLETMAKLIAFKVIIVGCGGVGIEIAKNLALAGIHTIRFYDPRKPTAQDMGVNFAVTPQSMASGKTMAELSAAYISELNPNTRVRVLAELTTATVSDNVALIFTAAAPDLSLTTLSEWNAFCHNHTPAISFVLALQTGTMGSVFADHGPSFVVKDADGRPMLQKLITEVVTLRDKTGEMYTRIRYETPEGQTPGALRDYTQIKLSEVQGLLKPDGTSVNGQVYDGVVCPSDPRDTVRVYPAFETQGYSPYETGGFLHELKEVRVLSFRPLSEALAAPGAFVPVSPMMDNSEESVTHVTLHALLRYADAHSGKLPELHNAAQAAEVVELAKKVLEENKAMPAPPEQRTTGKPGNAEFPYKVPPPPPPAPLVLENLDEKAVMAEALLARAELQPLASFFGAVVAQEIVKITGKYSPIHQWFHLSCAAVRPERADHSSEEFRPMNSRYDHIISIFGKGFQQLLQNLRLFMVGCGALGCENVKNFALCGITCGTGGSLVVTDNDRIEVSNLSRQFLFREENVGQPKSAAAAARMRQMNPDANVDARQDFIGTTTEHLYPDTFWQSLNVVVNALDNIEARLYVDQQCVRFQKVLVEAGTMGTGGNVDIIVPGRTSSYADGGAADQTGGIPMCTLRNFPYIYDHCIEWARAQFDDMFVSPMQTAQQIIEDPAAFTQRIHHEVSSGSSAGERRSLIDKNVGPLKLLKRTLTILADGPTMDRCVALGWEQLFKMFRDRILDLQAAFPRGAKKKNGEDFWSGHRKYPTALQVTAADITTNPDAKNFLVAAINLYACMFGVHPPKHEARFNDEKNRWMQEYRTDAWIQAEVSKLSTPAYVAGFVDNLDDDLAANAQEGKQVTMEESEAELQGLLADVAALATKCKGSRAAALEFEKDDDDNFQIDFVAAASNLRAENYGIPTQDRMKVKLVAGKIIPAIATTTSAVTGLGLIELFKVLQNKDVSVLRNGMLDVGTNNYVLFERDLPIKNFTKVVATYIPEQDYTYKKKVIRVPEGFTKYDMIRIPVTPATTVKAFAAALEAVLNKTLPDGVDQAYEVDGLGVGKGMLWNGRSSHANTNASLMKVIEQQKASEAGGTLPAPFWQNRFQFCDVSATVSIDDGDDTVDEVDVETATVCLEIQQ
The assay can be described thus: Leishmania donovani Ubiquitin Activating Enzyme (LdE1). It is filed as functional. The note with it: 30 µM.

For assay [3], the target named is AMP-activated protein kinase, AMPK (Homo sapiens) (UniProt P54646+O43741+P54619+Q9UGJ0+Q9Y478+Q13131+Q9UGI9). In words: AMP-dependent Kinase enzyme assay. An in vitro enzyme assay that detects ADP turnover that is directly proportional to AMPK activity. This uses naive AMPK that is activated during the assay with MK-8722. It is filed as functional. The note with it: 30 µM.

Assay [4] concerns the target Sialic acid-binding Ig-like lectin 9 (Homo sapiens) (UniProt Q9Y336). In words: Hs-Siglec9 ALPHAscreen SOP 20170721. The note with it: 10 µM. (In general: Alpha assays give light when donor and acceptor beads are brought close together.)
For a further assay, the system named is Trypanosoma cruzi. The assay can be described thus: Trypanosoma cruzi phosphomannomutase and mannose-1-phosphate guanylyltransferase assay. The note with it: 10 µM. It is filed as functional.
The target of assay [5] is T2, Arginase-2, mitochondrial (Homo sapiens) (UniProt P78540).
T2 sequence (whole entry): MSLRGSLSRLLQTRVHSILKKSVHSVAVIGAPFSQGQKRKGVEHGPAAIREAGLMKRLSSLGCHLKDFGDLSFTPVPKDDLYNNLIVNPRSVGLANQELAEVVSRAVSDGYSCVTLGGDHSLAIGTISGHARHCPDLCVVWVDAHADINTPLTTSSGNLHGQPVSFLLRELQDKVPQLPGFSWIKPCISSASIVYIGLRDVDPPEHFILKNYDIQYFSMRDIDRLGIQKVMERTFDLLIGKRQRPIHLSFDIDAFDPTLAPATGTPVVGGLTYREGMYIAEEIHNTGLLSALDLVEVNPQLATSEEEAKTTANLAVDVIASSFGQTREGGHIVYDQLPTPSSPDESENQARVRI
In words: in vitro enzyme assay to detect the production of urea directly proportional to the activity of Arginase II. Also: in the data most compounds retested in dose-response had high values. It is filed as functional. The note with it: 33.3 µM.

Assay [6] has as its target T3, Proteasome subunit beta (Trypanosoma cruzi) (UniProt O96673).
T3 sequence (whole entry): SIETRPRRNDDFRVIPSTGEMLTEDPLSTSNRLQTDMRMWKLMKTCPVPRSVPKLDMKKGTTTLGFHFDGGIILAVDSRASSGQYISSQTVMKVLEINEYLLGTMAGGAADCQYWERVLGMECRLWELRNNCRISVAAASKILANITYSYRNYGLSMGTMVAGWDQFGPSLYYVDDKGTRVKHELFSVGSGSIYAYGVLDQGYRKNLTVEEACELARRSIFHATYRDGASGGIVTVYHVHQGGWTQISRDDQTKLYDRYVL
In words: Trypanosoma cruzi proteasome chymotrypsin-like activity (TcProtChymo) assay. Also: in the data most compounds retested in dose-response had high values. The note with it: 9.37 µM. It is filed as functional.

The species entered for another assay is Homo sapiens. In words: To identify inhibition of the IFN signalling (Jak-Stat) pathway via expression of an eGFP reporter gene under the control of an IFN-stimulated response element (ISRE) containing MxA promoter. Format: functional. The note with it: 30 µM.
Assay [7] concerns the target T4, Tyrosyl-tRNA synthetase, putative (Trypanosoma cruzi (strain CL Brener)) (UniProt Q4DSP6).
T4 sequence (whole entry): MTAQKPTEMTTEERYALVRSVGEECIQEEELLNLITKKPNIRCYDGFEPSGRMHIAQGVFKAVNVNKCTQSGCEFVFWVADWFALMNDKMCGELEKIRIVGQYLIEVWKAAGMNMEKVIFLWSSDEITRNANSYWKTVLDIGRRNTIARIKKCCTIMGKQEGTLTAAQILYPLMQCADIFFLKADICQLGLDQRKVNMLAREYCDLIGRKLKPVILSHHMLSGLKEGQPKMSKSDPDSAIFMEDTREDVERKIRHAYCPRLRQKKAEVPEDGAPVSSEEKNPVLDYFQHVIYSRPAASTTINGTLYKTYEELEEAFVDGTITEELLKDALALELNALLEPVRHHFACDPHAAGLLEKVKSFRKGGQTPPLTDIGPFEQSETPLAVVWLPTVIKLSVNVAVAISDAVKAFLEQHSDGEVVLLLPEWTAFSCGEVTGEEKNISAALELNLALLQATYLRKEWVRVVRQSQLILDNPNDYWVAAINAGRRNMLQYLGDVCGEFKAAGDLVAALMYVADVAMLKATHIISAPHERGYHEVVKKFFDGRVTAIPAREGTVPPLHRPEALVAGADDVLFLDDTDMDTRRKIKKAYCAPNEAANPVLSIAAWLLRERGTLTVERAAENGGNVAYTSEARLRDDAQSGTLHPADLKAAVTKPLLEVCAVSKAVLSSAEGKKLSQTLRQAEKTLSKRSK
The assay can be described thus: Trypanosoma cruzi tyrosyl tRNA synthetase (TcYRS) _High Tyrosine SOP. Also: in the data most compounds retested in dose-response had high values. The note with it: 30 µM. Format: functional.

The target of assay [8] is T4, Tyrosyl-tRNA synthetase, putative (Trypanosoma cruzi (strain CL Brener)). In words: Trypanosoma cruzi tyrosyl tRNA synthetase (TcYRS) SOP. It is filed as functional. The note with it: 30 µM.
The target in assay [9] is Chromo domain-containing protein 1 (Saccharomyces cerevisiae (strain ATCC 204508 / S288c) (Baker's yeast)) (UniProt P32657). In words: ScCHD-1 Enzyme Inhibition Assay. Also: in the data most compounds retested in dose-response had high values. The note with it: 30 µM. It is filed as functional.
Chain of Chromo domain-containing protein 1 (Saccharomyces cerevisiae (strain ATCC 204508 / S288c) (Baker's yeast)) (P32657 whole entry, the tested form may be a part): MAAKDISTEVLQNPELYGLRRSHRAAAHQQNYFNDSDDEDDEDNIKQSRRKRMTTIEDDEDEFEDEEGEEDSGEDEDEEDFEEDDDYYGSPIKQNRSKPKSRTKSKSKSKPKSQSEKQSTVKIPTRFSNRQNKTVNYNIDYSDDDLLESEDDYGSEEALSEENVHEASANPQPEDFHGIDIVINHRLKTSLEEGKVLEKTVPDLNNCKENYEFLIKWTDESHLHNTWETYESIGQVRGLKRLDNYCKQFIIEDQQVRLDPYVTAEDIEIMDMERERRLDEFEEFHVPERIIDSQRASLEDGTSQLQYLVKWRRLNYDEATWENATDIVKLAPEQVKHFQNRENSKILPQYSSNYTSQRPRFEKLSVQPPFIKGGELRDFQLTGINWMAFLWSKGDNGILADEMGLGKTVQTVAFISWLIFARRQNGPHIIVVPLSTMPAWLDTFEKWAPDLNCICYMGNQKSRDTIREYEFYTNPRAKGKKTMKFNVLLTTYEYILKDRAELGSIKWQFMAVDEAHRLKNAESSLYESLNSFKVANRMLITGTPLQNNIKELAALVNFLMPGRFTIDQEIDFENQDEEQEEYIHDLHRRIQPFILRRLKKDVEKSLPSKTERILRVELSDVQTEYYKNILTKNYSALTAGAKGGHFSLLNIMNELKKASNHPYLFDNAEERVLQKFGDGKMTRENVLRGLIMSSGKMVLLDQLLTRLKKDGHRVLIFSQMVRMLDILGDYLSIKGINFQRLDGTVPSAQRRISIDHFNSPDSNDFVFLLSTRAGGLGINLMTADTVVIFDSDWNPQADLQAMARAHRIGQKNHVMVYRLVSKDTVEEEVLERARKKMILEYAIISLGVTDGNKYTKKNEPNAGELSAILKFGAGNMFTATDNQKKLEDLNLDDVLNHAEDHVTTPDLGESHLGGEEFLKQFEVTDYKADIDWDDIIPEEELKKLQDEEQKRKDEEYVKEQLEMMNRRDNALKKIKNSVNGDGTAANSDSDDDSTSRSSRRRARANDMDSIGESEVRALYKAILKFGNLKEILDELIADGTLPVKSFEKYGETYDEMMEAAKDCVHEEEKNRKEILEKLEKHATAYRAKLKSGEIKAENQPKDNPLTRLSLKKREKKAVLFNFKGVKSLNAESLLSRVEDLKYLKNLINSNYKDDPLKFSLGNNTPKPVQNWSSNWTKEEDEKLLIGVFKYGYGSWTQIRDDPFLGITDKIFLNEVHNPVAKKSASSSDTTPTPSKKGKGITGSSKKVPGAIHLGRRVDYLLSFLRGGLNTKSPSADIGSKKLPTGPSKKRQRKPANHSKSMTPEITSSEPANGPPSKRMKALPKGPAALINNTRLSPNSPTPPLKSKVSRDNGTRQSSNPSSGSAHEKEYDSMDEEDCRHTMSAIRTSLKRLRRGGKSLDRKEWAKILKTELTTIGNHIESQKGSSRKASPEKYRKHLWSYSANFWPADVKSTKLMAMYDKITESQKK

Chain of Sialic acid-binding Ig-like lectin 9 (Homo sapiens) (Q9Y336 whole entry): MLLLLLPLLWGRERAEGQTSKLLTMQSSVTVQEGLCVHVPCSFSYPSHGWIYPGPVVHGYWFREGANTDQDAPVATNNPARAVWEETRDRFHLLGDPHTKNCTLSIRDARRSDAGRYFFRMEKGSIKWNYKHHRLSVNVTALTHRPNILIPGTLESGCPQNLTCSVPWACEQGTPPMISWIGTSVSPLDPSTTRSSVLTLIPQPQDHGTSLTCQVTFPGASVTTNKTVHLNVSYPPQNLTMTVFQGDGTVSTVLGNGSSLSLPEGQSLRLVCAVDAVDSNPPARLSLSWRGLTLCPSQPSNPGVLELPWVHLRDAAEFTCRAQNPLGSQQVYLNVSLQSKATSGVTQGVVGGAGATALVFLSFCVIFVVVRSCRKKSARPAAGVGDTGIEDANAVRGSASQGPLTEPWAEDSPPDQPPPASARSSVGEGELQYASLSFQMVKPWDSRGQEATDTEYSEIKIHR
Chain of Protein translocase subunit SecA (Escherichia coli (strain K12)) (P10408 whole entry): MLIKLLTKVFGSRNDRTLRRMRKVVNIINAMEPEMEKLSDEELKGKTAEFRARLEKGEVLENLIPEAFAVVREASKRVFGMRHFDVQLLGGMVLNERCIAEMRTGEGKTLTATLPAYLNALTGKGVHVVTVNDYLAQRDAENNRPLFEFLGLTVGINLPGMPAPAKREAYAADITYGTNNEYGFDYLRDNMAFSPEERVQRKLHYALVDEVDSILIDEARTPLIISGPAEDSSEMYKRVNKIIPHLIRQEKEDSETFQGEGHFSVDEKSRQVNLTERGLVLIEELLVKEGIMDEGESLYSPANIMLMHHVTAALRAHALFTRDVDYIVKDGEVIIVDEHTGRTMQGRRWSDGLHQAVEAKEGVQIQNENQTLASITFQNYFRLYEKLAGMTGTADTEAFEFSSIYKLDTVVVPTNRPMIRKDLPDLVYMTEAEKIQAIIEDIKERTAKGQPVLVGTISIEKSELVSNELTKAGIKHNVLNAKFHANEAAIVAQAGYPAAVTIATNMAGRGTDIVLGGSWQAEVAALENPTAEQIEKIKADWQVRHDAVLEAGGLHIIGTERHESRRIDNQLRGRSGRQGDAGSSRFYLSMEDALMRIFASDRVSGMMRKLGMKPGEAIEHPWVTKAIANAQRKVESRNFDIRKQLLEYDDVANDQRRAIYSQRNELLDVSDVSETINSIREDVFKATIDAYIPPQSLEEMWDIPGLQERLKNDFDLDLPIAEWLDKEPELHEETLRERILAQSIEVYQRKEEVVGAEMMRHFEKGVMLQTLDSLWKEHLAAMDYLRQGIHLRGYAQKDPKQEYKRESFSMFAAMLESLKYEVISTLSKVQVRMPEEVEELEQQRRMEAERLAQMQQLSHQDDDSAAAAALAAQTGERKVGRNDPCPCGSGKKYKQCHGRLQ

Consider `O=C(c1ccc[nH]1)N1C[C@H]2CC[C@@H]1CN(c1ncccn1)C2`, for which the Percent Effect in [1] was -5.19%; in assay [2], 5.2%; in assay [3] it was 7.19%; in assay [4] it was 11.1%; with Trypanosoma cruzi, 2.26%; in assay [5], -9.65%. For the same compound, the Percent Effect is 6.49% in [6]; -14.3% in the assay filed under Homo sapiens; 6.45% in assay [7]; 13.6% in assay [8]; -0.0272% in assay [9].
For the compound `COc1ccc(-c2noc(CN3CCOCC3C)n2)cc1OC` (stereo unspecified), the Percent Effect is -2.2% in [1]; 18.9% in assay [2]; -11.1% in assay [3]; 15.8% in assay [4]; 0.0943% in the assay on Trypanosoma cruzi; -6.81% in assay [5]. Also, the Percent Effect in assay [6] was 8.83%; in the assay listed under Homo sapiens it was 28.9%; in assay [7], 5.42%; in assay [8] it was 16.1%; in assay [9] it was -11%.
Consider `CCc1cnc(N)nc1NCCN1CCCCC1`, for which the Percent Effect in assay [1] was -4.23%; in assay [2], 13%; in [3], 1.45%; in [4], 11.9%; in the assay with Trypanosoma cruzi it was 6.59%; in assay [5], 2.76%. Further, the Percent Effect is 7.16% in [6]; 4.63% in the assay filed under Homo sapiens; 7.53% in [7]; 16.1% in assay [8]; -7.73% in [9].
Consider `CC(=O)N1CC[C@@H]2CN(C(=O)c3ccco3)CCO[C@@H]2C1`, for which the Percent Effect in assay [1] is 0.266%; in assay [2] it was 13.3%; in [3], 8.75%; in [4], 0.752%; in the assay on Trypanosoma cruzi, -4.33%; in [5], 6.29%. For the same compound, the Percent Effect is 12.8% in [6]; -9.46% in the assay listed under Homo sapiens; 3.19% in assay [7]; 3.85% in assay [8]; -2.25% in assay [9].
With `COCCO[C@H]1CCN(C(=O)c2ccno2)[C@H]1Cc1cnn(C)c1`, the Percent Effect in [1] is -1.65%; in assay [2], -2.7%; in [3] it was -2.17%; in assay [4], -4.71%; in the assay on Trypanosoma cruzi, -2.54%; in assay [5] it was 1.67%. For the same compound, the Percent Effect was 2.79% in [6]; -28.8% in the assay filed under Homo sapiens; 4.95% in [7]; -3.66% in assay [8]; 1.61% in assay [9].
Consider `Cc1nn(C)c2cn(C(C)C(=O)NCc3cccnc3)nc12` (stereo unspecified), for which the Percent Effect was -2.07% in assay [1]; 14.7% in [2]; -8.7% in assay [3]; 5.87% in assay [4]; 1.77% in the assay on Trypanosoma cruzi; -6.16% in [5]. For the same compound, the Percent Effect in [6] was 17.9%; in the assay listed under Homo sapiens, 20.4%; in assay [7], -4.23%; in [8], 10.3%; in [9], -9.99%.
In the case of `O=C(NCc1nnc2n1CCCC2)N(Cc1ccccc1F)C1CC1`, the Percent Effect in assay [1] was -2.88%; in assay [2] it was 5.41%; in [3] it was -1.8%; in [4] it was 0.0872%; with Trypanosoma cruzi it was -2.12%; in [5] it was -2.38%. Moreover, the Percent Effect in assay [6] is 12.8%; in the assay listed under Homo sapiens it was 7.52%; in assay [7] it was 0.529%; in assay [8], 0%; in [9], -4.24%.
With `Clc1snnc1CN1CCOC(CNc2cccnn2)C1` (stereo unspecified), the Percent Effect is 0.0334% in assay [1]; -2.6% in [2]; -5.26% in [3]; 8.04% in assay [4]; 5.8% in the assay on Trypanosoma cruzi; 5.34% in [5]. Also, the Percent Effect is 1.18% in assay [6]; -0.834% in the assay listed under Homo sapiens; 4.85% in assay [7]; 12.2% in assay [8]; -5.35% in assay [9].
With `Cc1cc(C2CCCN2CCCc2nc3ccccc3o2)on1` (stereo unspecified), the Percent Effect is 0.895% in assay [1]; 5.41% in assay [2]; -3.23% in assay [3]; 0.643% in assay [4]; -3.87% with Trypanosoma cruzi; 21.6% in assay [5]. Besides, the Percent Effect is 1.62% in assay [6]; 2.07% in the assay listed under Homo sapiens; 4.43% in assay [7]; 6.17% in [8]; -3.04% in assay [9].
Consider `CCN1CCC(NC(=O)CN2CCc3c(ncn3C)C2)CC1`, for which the Percent Effect was -4.55% in assay [1]; 6.33% in assay [2]; -3.84% in assay [3]; -0.206% in [4]; -3.59% with Trypanosoma cruzi; 6.24% in assay [5]. The Percent Effect in assay [6] is 9.43%; in the assay listed under Homo sapiens, 10.1%; in assay [7] it was -7.29%; in assay [8] it was 0%; in [9] it was -5.67%.
Consider `COc1ccc(C)cc1CN1CCCC1Cn1nc(C)nc1C` (stereo unspecified), for which the Percent Effect in [1] is -5.51%; in [2], -3.8%; in assay [3] it was -7.49%; in assay [4] it was 4.01%; with Trypanosoma cruzi it was 2.97%; in assay [5], -0.645%. For the same compound, the Percent Effect in assay [6] is 16.6%; in the assay listed under Homo sapiens, 46.5%; in [7], 8.33%; in assay [8], 12.7%; in assay [9], -26.7%.
